Test systems include NCI-H23 lung; NCI-H226 lung; NCI-H322M lung; HOP-62 NSCLC; NCI-H460 lung; HOP-92 NSCLC; NCI-H522 lung; A549/ATCC NSCLC; 786-0 renal; COLO 205 colon.
Assay in all cases: NCI-60 one-dose screen, 48 h (100 = growth as untreated, 0 = no growth, -100 = all killed)
What all share (settings): 10 µM unless noted

Compounds without any hit were thinned out: in the full panel of roughly 83,000, 20% have a hit.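 Each cell line was grown in a 96-well plate and treated with one concentration of compound for 48 hours. Values below 10 were considered active.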 Unmarked numbers belong to inactive results. Active and inactive are the calls of the source.

As for `NNc1nc(-c2cccnc2)nc2c1sc(=S)n2-c1ccccc1`, the growth with NCI-H23 lung is 102%; in the assay with NCI-H226 lung, 105%; in the assay on NCI-H322M lung, 101%; with HOP-62 NSCLC, 69.1%; in the assay with NCI-H460 lung it was 107%; with HOP-92 NSCLC it was 84.9%. In addition, the growth in the assay on NCI-H522 lung was 58.7%; in the assay with A549/ATCC NSCLC it was 87.7%; with 786-0 renal it was 89.7%; in the assay with COLO 205 colon, 98.4%.
In the case of `C/C(Cc1ccc(Cl)cc1)=C(\c1ccc(O)cc1)c1ccc(Cl)cc1`, the growth in the assay with NCI-H23 lung was 85.2%; in the assay on NCI-H226 lung it was 93.3%; in the assay with NCI-H322M lung, 83.3%; with HOP-62 NSCLC, 110%; in the assay on NCI-H460 lung, 91.5%; in the assay with HOP-92 NSCLC it was 83.1%. The growth with NCI-H522 lung was 84.1%; in the assay on A549/ATCC NSCLC, 94.8%; in the assay with 786-0 renal, 89.5%; in the assay on COLO 205 colon it was 109%.
Turning to `O=C(NNC(=O)c1ccc(NC(=O)c2ccccn2)cc1)Nc1ccc([N+](=O)[O-])cc1`, the growth in the assay on NCI-H23 lung was 106%; in the assay with NCI-H226 lung it was 94.2%; with NCI-H322M lung, 95.7%; with HOP-62 NSCLC, 96.1%; in the assay on NCI-H460 lung, 107%; with HOP-92 NSCLC, 96.7%. For the same molecule, the growth in the assay on NCI-H522 lung is 100%; with A549/ATCC NSCLC, 100%; in the assay with 786-0 renal, 96.5%; with COLO 205 colon it was 114%.
On to `O=S(=O)(Nc1ccc(F)cc1F)c1ccc(-c2cnc(C3CC3)o2)cc1`, for which the growth was 38% with NCI-H23 lung; 64.3% in the assay on NCI-H226 lung; 47.4% in the assay on NCI-H322M lung; 39.7% in the assay with HOP-62 NSCLC; 16.3% in the assay on NCI-H460 lung; 44.4% in the assay with HOP-92 NSCLC. Also, the growth in the assay on NCI-H522 lung is 13.4%; with A549/ATCC NSCLC, 41.5%; in the assay with 786-0 renal, 44%; in the assay on COLO 205 colon, 16.2%.
Turning to `COc1ccc(C/C(C)=C(\c2ccc(Cl)cc2)c2ccc(OCCN3CCCCC3)cc2)cc1`, the growth is 91.9% with NCI-H23 lung; 86.5% in the assay on NCI-H226 lung; 96.7% in the assay with NCI-H322M lung; 102% in the assay on HOP-62 NSCLC; 101% in the assay with NCI-H460 lung; 87.9% in the assay on HOP-92 NSCLC. Besides, the growth in the assay with NCI-H522 lung was 87.3%; in the assay with A549/ATCC NSCLC, 98.1%; in the assay on 786-0 renal, 93.8%; in the assay on COLO 205 colon it was 95.3%.
Regarding `Cc1ccc(-c2nc(N3CCCNCC3)c3oc(-c4ccc(C)cc4)nc3n2)cc1`, the growth in the assay on NCI-H23 lung was 91.1%; with NCI-H226 lung it was 101%; in the assay on NCI-H322M lung, 16.5%; in the assay with HOP-62 NSCLC, 71.8%; in the assay on NCI-H460 lung, -37.5% (active); with HOP-92 NSCLC, 60.9%. Moreover, the growth with NCI-H522 lung was 65%; in the assay with A549/ATCC NSCLC, -62.3% (active); in the assay with 786-0 renal, -96.2% (active); in the assay with COLO 205 colon, -71.6% (active).
For `O=[N+]([O-])c1cccc(-c2nc3cc4nc5ccccc5[nH]c4cc3n2)c1`, the growth in the assay with NCI-H23 lung was 90.1%; in the assay on NCI-H226 lung, 105%; in the assay with NCI-H322M lung it was 97.7%; in the assay on HOP-62 NSCLC it was 95.7%; in the assay on NCI-H460 lung it was 112%; in the assay on HOP-92 NSCLC, 113%. Further, the growth in the assay with NCI-H522 lung was 92.6%; in the assay on A549/ATCC NSCLC it was 92.6%; in the assay with 786-0 renal it was 91.9%; in the assay with COLO 205 colon, 114%.
Regarding `CN1C(=O)/C(=C\c2nc([P+](c3ccccc3)(c3ccccc3)c3ccccc3)c(N3CCOCC3)o2)SC1=S`, the growth in the assay on NCI-H23 lung is 81.6%; in the assay with NCI-H226 lung, 106%; with NCI-H322M lung, 91.2%; in the assay with HOP-62 NSCLC it was 97.9%; with NCI-H460 lung, 97.6%; in the assay on HOP-92 NSCLC it was -33.6% (active). Moreover, the growth with NCI-H522 lung is 93.6%; in the assay on A549/ATCC NSCLC, 86.1%; in the assay on 786-0 renal it was 97.5%; in the assay with COLO 205 colon it was 88.1%.
As to `Cc1ccccc1/C=C/C(=O)c1cccc(OCCCOc2cccc(C(=O)/C=C/c3ccccc3C)c2)c1`, the growth in the assay with NCI-H23 lung was 88.5% [3 µM]; in the assay on NCI-H226 lung it was 88.9% [3 µM]; in the assay on NCI-H322M lung, 106% [3 µM]; in the assay with HOP-62 NSCLC, 114% [3 µM]; in the assay with NCI-H460 lung, 99.8% [3 µM]; in the assay on HOP-92 NSCLC, 85.9% [3 µM]. Further, the growth in the assay with NCI-H522 lung is 80.5% [3 µM]; in the assay on A549/ATCC NSCLC, 86% [3 µM]; with 786-0 renal, 103% [3 µM]; with COLO 205 colon, 110% [3 µM].
Consider `O=C(/C=C/c1cn(-c2ccccc2)nc1-c1ccc(Cl)cc1)c1ccc(F)cc1`, for which the growth was 69.9% with NCI-H23 lung; 85.8% with NCI-H226 lung; 77.2% in the assay with NCI-H322M lung; 102% with HOP-62 NSCLC; 74% in the assay on NCI-H460 lung; 99.2% in the assay with HOP-92 NSCLC. Besides, the growth is 87.1% in the assay with NCI-H522 lung, 79.7% with A549/ATCC NSCLC, 62.8% with 786-0 renal and 93.4% in the assay with COLO 205 colon.
As for `O=C1/C=C/[C@@H](O)[C@@H]2C[C@@H](O)C[C@H]2/C=C/CCC[C@H](CCc2ccccc2)O1`, the growth in the assay on NCI-H23 lung was 13.3%; in the assay with NCI-H226 lung, -28.6% (active); in the assay on NCI-H322M lung, 35.9%; in the assay with HOP-62 NSCLC, 30.1%; in the assay on NCI-H460 lung, 15.5%; with HOP-92 NSCLC, -16.5% (active). The growth with NCI-H522 lung is 7.89% (active); in the assay with A549/ATCC NSCLC, 16.6%; in the assay with 786-0 renal it was -54.7% (active); with COLO 205 colon, -72.5% (active).
`Nc1ncnc2c1C(c1ccc(Br)cc1)c1sc3c(F)cccc3c1O2` (stereo not given): the growth with NCI-H23 lung was 88.5%; in the assay with NCI-H226 lung, 81.5%; in the assay on NCI-H322M lung, 95.9%; in the assay with HOP-62 NSCLC, 90.1%; in the assay on NCI-H460 lung, 92.1%; with HOP-92 NSCLC, 91.7%. Besides, the growth with NCI-H522 lung is 84.2%; in the assay on A549/ATCC NSCLC it was 99.3%; in the assay on 786-0 renal, 99.9%; in the assay with COLO 205 colon, 106%.
Regarding `CCCCCCCCCCCCCCCCOCCCOP(=O)(O)C1CCCN(O)C1=O` (stereo not given), the growth in the assay with NCI-H23 lung was 18.5%; with NCI-H226 lung, -21.9% (active); with NCI-H322M lung, 28.6%; with HOP-62 NSCLC, 11.9%; in the assay on NCI-H460 lung, -9.19% (active); in the assay on HOP-92 NSCLC, 39.3%. Also, the growth in the assay on NCI-H522 lung was 26.2%; in the assay with A549/ATCC NSCLC, 17.8%; in the assay on 786-0 renal it was -10.4% (active); in the assay on COLO 205 colon it was 4.27% (active).

For the origin of these results see PubChem BioAssay (NCI).
